# From the supplement of paper PMC4723716
# In all, about 3,600 compounds were measured (“viability index relative to DMSO control”: median about 0.81, lowest 2% from about 0.13 on). Only a selection was taken, and the lowest values are over-represented in it overall.
# Test system: Plasmodium falciparum NF54 stage V gametocytes
# Assay: viability index relative to DMSO control (fraction); higher = less gametocyte killing
# Conditions: 1.25 µM, incubation time: 72 h
# 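Note: Saponin-lysis sexual stage assay in serum-free medium: MitoTracker Red CMXRos staining plus saponin, high-content imaging, particle count per well divided by plate mean of DMSO wells.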
row,SMILES,viability index
1,COc1cc(Cl)c(C)cc1NC(=O)C1c2ccccc2C(=O)N(CC(C)C)C1c1cccs1 (configuration not stated),0.398
2,O=C(Nc1ccc(-c2nc3ccccc3[nH]2)cc1)c1cccc(C(=O)Nc2ccc(-c3nc4ccccc4[nH]3)cc2)n1,0.0331
3,CCCCOc1ccc(N(C(C)=O)C2=C(N3CCCCC3)C(=O)c3ccccc3C2=O)cc1,0.301
4,C1=C(c2ccccc2)CCN(c2ncnc3c2nc2n3CCCCC2)C1,0.916
5,CCC(=O)NC(c1ccccc1Cl)c1cc(Cl)c2cccnc2c1O (configuration not stated),0.86
6,CC[n+]1c(SC)ccc2cc(OC)ccc21,0.681
7,CCN(CC)c1ccc(N=Cc2ccc(Sc3nc4ccccc4s3)o2)cc1,1.17
8,O=C(CN1CCN(C(=O)c2ccccc2)CC1)Nc1ccc(-c2nc3cc(NC(=O)CN4CCN(C(=O)c5ccccc5)CC4)ccc3o2)cc1,0.951
9,Cc1cc2nc(NC(=N)N)nc(C)c2cc1C,0.718
10,O=C(CSc1nc2ccccc2c(=O)n1CCCN1CCOCC1)Nc1cccc(S(=O)(=O)N2CCCCCC2)c1,0.969
11,COc1cc(Nc2cncc(-c3ccc(C(N)=O)cc3)n2)cc(OC)c1OC,0.0179
12,Cc1ccc(CN2C(=O)C(O)(CC(=O)c3ccccc3)c3ccccc32)cc1 (configuration not stated),0.914
13,CC(=O)N(C1=C(N(C)C)C(=O)c2ccccc2C1=O)c1cccc(F)c1,0.0612
14,CC(C=NNC(N)=S)=NNC(N)=S,0.131
15,O=C(Nc1ccc(O)cc1)c1cccc(S(=O)(=O)N2CCCCC2)c1,1.03
16,CC(=O)N(C1=C(N2CCN(C)CC2)C(=O)c2ccccc2C1=O)c1cc(C)cc(C)c1,0.521
17,CC(NCCN1CCNCC1)c1cc(C(C)(C)C)cc2c1CCC2(C)C (configuration not stated),0.104
18,CCOC(=O)c1c(C)oc2c1C(=O)c1ccccc1C2=O,0.902
19,CCN(CC)c1ccc(C=C(C#N)c2nc3ccccc3[nH]2)o1,0.609
20,CC(=O)N(C1=C(N2CCOCC2)C(=O)c2ccccc2C1=O)c1ccc(I)cc1,0.14
21,CCOC(=O)c1c(-c2ccccc2)oc2c1C(=O)c1ccccc1C2=O,0.461
22,COc1cc(Nc2cncc(-c3ccncc3)n2)cc(OC)c1OC,0.524
23,CC1(C)C2CCC(C2)C1(C)NC(=S)NN=Cc1ccccn1 (configuration not stated),0.0373

row,SMILES,viability index
1,O=C(Nc1ccccc1C(=O)O)c1cccc(NC(=O)c2ccco2)c1,0.73
2,S=C(NN=Cc1ccccn1)NC1CC2C=CC1C2 (configuration not stated),0.0456
3,Cc1nc2c(C)cccc2c(O)c1CC=C(Cl)Cl,0.759
4,Cc1ccc(OCCCCN2CCOCC2)c([N+](=O)[O-])c1,0.798
5,CCOc1ccc(Nc2cc(=O)oc3ccccc23)cc1,0.618
6,COc1ccc(C=NNc2cc(C)nc3ccccc23)cc1,0.946
7,c1ccc2c(c1)ccc1cc3cccc[n+]3cc12,0.0821
8,NC12CC3CC(C1)CC(SSC14CC5CC(CC(N)(C5)C1)C4)(C3)C2,0.11
9,Fc1cccc2sc(Nc3nc(-c4ccccn4)cs3)nc12,0.322
10,O=[N+]([O-])c1ccc(N2CCN(C(=S)Nc3ccccc3)CC2)cc1,0.967
11,CCOc1ccc2[nH]c(=O)c(CN(CCCN3CCOCC3)C(=S)NCCCN(CC)CC)cc2c1,0.814
12,CN(C)c1ccc(C=C2SC(=Nc3ccc(O)cc3)NC2=O)cc1,0.727
13,COC(=O)c1ccc(C=NNc2cc(C)nc3ccc(OC)cc23)cc1,0.0573
14,Cc1ccc(-c2cc3c(nn2)-c2ccccc2C3=O)cc1,0.65
15,CC(C)CN1C(=O)c2ccccc2C(C(=O)Nc2cccc(Cl)c2)C1c1cccs1 (configuration not stated),0.209
16,Cc1cc(Nc2cccc([N+](=O)[O-])c2)nc2cc(O)ccc12,0.819
17,N#CC(=Cc1ccc(Sc2ccccc2)o1)c1nc2ccccc2[nH]1,0.776
18,Cc1nonc1C(=O)NN=Cc1ccc([N+](=O)[O-])o1,0.871
19,CCC(CC)=NNC(=O)C(=O)NC1CCCCC1,1.13
20,COc1ccc(S(=O)(=O)N=C2C=C(Nc3ccccc3OC)C(=O)c3ccccc32)cc1,0.0579
21,COc1cccc2c1OCC(CN1CCC(C(=O)Nc3ccc(-n4cccn4)cc3)CC1)=C2,1.03
22,COc1ccc(-c2cc(C3CCN(c4nc(N)c5cc(OC)c(OC)cc5n4)CC3)n[nH]2)cc1OC,1.17
23,CC1(C)Cc2c(sc(NC(=O)CCl)c2C#N)CO1,0.556

row,SMILES,viability index
1,CCOC(=O)C1=C(C)NC2=C(C(=O)CC(c3ccc(OC)c(OC)c3)C2)C1c1ccccc1OC (configuration not stated),0.68
2,C=CCCC(=O)N1CCC(C(=O)Nc2ccc(-c3nc4ccccc4o3)cc2)CC1,0.846
3,CCCC(=O)N1CCN(c2nc(Cc3ccccc3)c3c(c2C#N)CC(C)(C)OC3)CC1,0.568
4,Cc1ccc2c(c1)C(C)(c1ccc(Cl)cc1)CC(C)(C)N2C(=O)COc1ccc2ccccc2c1 (configuration not stated),0.826
5,CN(C)CCNc1cc(-c2ccc3ccccc3c2)nc2ccccc12,0.0331
6,Cc1cccc(CCNc2cc(C)nc3ncnn23)c1,0.982
7,c1ccc2nc3c(nnc4ccccc43)nc2c1,0.092
8,CC(Cc1ccsc1)Nc1nc2nonc2nc1N(C)C (configuration not stated),0.853
9,CCCCNC(=O)c1nn(-c2ccc(OC)cc2)c(=O)c2ccccc12,0.946
10,CCOC(=O)c1c(Cl)nnc(-c2ccccc2)c1-c1ccccc1,0
11,O=C(CN1CCN(C(=O)c2ccco2)CC1)Nc1cc(C(F)(F)F)ccc1Cl,1.11
12,CCOc1ccc(CCN2C(=S)N(c3cccc(C(F)(F)F)c3)C(=O)C2CC(=O)Nc2ccc(C(=O)OC)cc2)cc1OCC (configuration not stated),0.582
13,CCOC(=O)C1=C(C)NC2=C(C(=O)C(C(=O)OCC)C(c3ccc(OC)cc3)C2)C1c1ccc(OC)c(OC)c1 (configuration not stated),0.683
14,CCOC(=O)c1sc(Nc2c(Cl)cc(S(N)(=O)=O)cc2Cl)nc1C,0.886
15,CN1CCC(CCNCc2ccc(OCC(O)CN(C)Cc3ccccc3)cc2)CC1 (configuration not stated),0.856
16,CCOC(=O)c1c(NC(=O)Cc2ccc([N+](=O)[O-])cc2)sc2c1CCCC2,1.02
17,Cc1n(C)c2ccccc2[n+]1CC(=O)c1ccccc1,0.785
18,C(=NNc1nc2ccccc2[nH]1)c1c[nH]c2ccccc12,0.558
19,CCOC(=O)c1ccc(N(C(=O)Cc2c[nH]c3ccccc23)C(C(=O)NC2CCCCC2)c2cccnc2)cc1 (configuration not stated),0.513
20,CC(C)c1ccc2c(c1)c1c3c([n+](C)ccn32)CCC1,1.22
21,CC(C)CN1C(=O)c2ccccc2C(C(=O)Nc2ccc(C(C)C)cc2)C1c1cccs1 (configuration not stated),0.281
22,NC(=S)NN=Cc1cc([N+](=O)[O-])ccc1O,0.176
23,CC(=O)N(Cc1ccc(F)cc1)C1=C(NCCc2ccccc2)C(=O)c2ccccc2C1=O,0.0184

row,SMILES,viability index
1,CCCn1c(=N)c(C(=O)NC2CCCCC2)cc2c(=O)n3cccc(C)c3nc21,1.15
2,CCC(=O)NCc1nnc(SCc2cccc(C(F)(F)F)c2)n1-c1cccc(OC)c1,0.865
3,O=[N+]([O-])c1ccc(N2CCCN(C(=S)Nc3ccc(F)cc3Br)CC2)nc1,0.261
4,COc1ccc(CNC2CCN(c3cccc(NC(=O)C4CC4)c3)CC2)cc1,1.12
5,CCOC(=O)c1nnn(-c2nonc2N)c1-c1ccc(Br)cc1,0.676
6,O=[N+]([O-])c1ccc(S(=O)(=O)N2CCN(C(=S)NCc3ccccc3)CC2)cc1,0.163
7,O=[N+]([O-])c1cccc(Cl)c1N1CCN(S(=O)(=O)Cc2ccccc2)CC1,1
8,N#Cc1cc2nc3c(nc2cc1C#N)-c1ccccc1C3=O,0.0308
9,O=C(Nc1ccc2oc(-c3cccc4ccccc34)nc2c1)c1ccc([N+](=O)[O-])o1,0.0679
10,O=C1CN(C(=O)CCC2CCCC2)C(c2ccc(F)cc2)c2cc(Cl)ccc2N1 (configuration not stated),0.751
11,COc1cccc(OC)c1C(=O)Nc1cc(C(F)(F)F)ccc1Cl,0.971
12,CC(=O)N(C1=C(N2CCOCC2)C(=O)c2ccccc2C1=O)c1ccc(Br)cc1,0.408
13,CC12C(=O)N(c3cccc(C(=O)O)c3)C(=O)C1C1c3ccccc3C2c2ccccc21 (configuration not stated),1.15
14,Fc1ccc(CSc2nc3cccnc3[nH]2)cc1,1.24
15,O=C(Nc1cc(Cl)cc(Cl)c1)Nc1cccc(C(F)(F)F)c1,1.06
16,Cc1cccc(-c2nc3cc(NC(=S)NC(=O)c4ccc(Cl)cc4)ccc3o2)c1,0.808
17,COc1ccccc1NC(=O)C(=O)NCCc1ccc(OC)c(OC)c1,0.413
18,C=CCOC(=O)C1=C(C)N2CCSC2=C(C#N)C1c1ccco1 (configuration not stated),1.13
19,O=[N+]([O-])c1cc(Br)c(Nc2ccccc2)c([N+](=O)[O-])c1,0.0522
20,O=[N+]([O-])c1ccc(C=NNc2nc(Nc3ccccc3)nc(Nc3ccccc3)n2)o1,0.0664
21,NC1=NC(c2ccccc2)N(c2ccccc2)C(N)=N1 (configuration not stated),1.12
22,Cc1cc(N2CCN(C)CC2)nc2ccc(NC(=O)c3ccc(Br)o3)cc12,0.924
23,Cc1cc(I)ccc1N1C(=O)C2C3c4ccccc4C(CO)(c4ccccc43)C2C1=O (configuration not stated),1.06
